Laboratory results as given in PubChem BioAssay (NCI).
The panel holds about 79,000 compounds, 15% with a hit somewhere; the sample as a whole holds those more often. Unmarked numbers belong to inactive results. Activity calls are given as the source filed them. Rule as the data show it: active = growth inhibition above about 70%; inactive = the rest.

Experiments:
[1] = NCI Yeast Anticancer Drug Screen. Data for the rad50 strain (AID 155);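 also: 0% = growth of vehicle-only cultures of the same strain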; details: S. cerevisiae rad50 strain growth inhibition; at 50.0 µM; hits give high values
Summary of the method: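 Inhibition values express reduced yeast growth in compound-treated cultures relative to vehicle-treated controls.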

[2] = NCI Yeast Anticancer Drug Screen. Data for the mec2-1 strain (AID 157); details: S. cerevisiae mec2-1 strain, at 50.0 µM, hits give high values
Summary of the method: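 Each compound was tested on mec2-1 yeast, a strain altered in DNA damage repair or cell cycle control. Growth inhibition is reported relative to vehicle.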

[3] = NCI Yeast Anticancer Drug Screen. Data for the sgs1 mgt1 strain (AID 161);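 also: 0% = growth of cultures given vehicle only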; details: S. cerevisiae sgs1 mgt1 strain, at 50.0 µM, hits give high values
Summary of the method: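 Test agents were incubated with a DNA-repair-mutant yeast strain. Growth was then read and compared against vehicle-treated controls.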

[4] = NCI Yeast Anticancer Drug Screen. Data for the cln2 rad14 strain (AID 165);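 also: 0% = growth equal to vehicle treated cultures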; details: S. cerevisiae cln2 rad14 strain, at 50.0 µM, hits give high values
Summary of the method: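 Test compounds were added to cln2 rad14 yeast cultures; inhibition of growth was then determined by comparison with vehicle treatment.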

[5] = NCI Yeast Anticancer Drug Screen. Data for the bub3 strain (AID 167); details: S. cerevisiae bub3 mutant strain, at 50.0 µM, hits give high values
Summary of the method: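 Steps: expose the mutant yeast strain to compound; grow alongside vehicle-treated cultures; measure growth; express inhibition against the vehicle cultures.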

[6] = NCI Yeast Anticancer Drug Screen. Data for the mlh1 rad18 strain (AID 175); details: S. cerevisiae mlh1 rad18 strain growth inhibition; at 50.0 µM; hits give high values
Summary of the method: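 Inhibition values reflect reduced growth of mutant yeast versus vehicle-treated controls following compound exposure; the mutations affect DNA damage repair.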

Row | Structure (SMILES) | growth inhibition [1] | growth inhibition [2] | growth inhibition [3] | growth inhibition [4] [%] | growth inhibition [5] | growth inhibition [6]
1 | Cc1ccc(C(C)C)cc1NC(=O)c1c(Cl)c(Cl)c(Cl)c(Cl)c1C(=O)O | 14.6% | 9.8% | 23.9% | -32.4 | 6.45% | 23.3%
2 | Cc1c([N+](=O)[O-])cc(C(C)(C)C)c(OC(=O)Nc2ccc(Cl)cc2)c1[N+](=O)[O-] | 41.4% | 63.7% | 65.7% | 52.2 | 27.6% | 69%
3 | CC1(C)[C@H]2Cc3c(ccc4c3C(=O)OC4=O)[C@@H]1C2 | 6.75% | -3.9% | 0.35% | -30.6 | -17.4% | 2.45%
4 | CC(=O)OC(C(=O)O)C(OC(C)=O)C(OC(C)=O)C(=O)O (stereo unspecified) | 21.5% | 19.2% | 13.8% | -5.85 | 5.7% | 8.4%
5 | Cn1c(=O)c(-c2ccccc2)c(O)c2ccccc21 | 14.8% | 12.4% | -2.4% | 27.4 | -8.1% | -20.4%
6 | O=[N+]([O-])c1cc(N(c2ccccc2)c2ccccc2)cc([N+](=O)[O-])c1 | 2.05% | -12.4% | -30.4% | 9.95 | -2.8% | -22.6%
7 | CC(=O)CC(=O)Nc1cccc(C)c1 | -13.9% | -15.7% | 2.8% | 5.3 | 16.2% | -5.65%
8 | COc1cc(/C=N/n2c(C)cc(C)c(C#N)c2=O)cc(OC)c1OC | -11.9% | 12.9% | -3.4% | 9.1 | -1.05% | -25.4%
9 | CCOC1(OCC)CCC2(CC1)c1ccccc1-c1ccccc12 | 9.5% | 15.8% | 2.95% | 1.15 | -7.45% | 14.8%
10 | C=C(C)C(=O)OCCCCC | 8.7% | 5.15% | 4.45% | 6.65 | -3.55% | 2.95%
11 | CCC[C@H](C)[C@H]1NC(=O)[C@@H](NC(=O)[C@@H](CC(C)C)N(C)C(=O)C2CCCN2C(=O)[C@H](C)O)[C@@H](C)OC(=O)[C@H](CC(C)C)N(C)C(=O)[C@@H]2CCCN2C(=O)[C@H](CC(C)C)NC(=O)[C@@H](C)C(=O)[C@H](C(C)C)OC(=O)C[C@@H]1O (stereo partly specified) | 21.2% | 9.35% | -5.9% | 26.3 | -20.9% | -54%
12 | CC1(C)S/C(=C\c2ccccc2)c2nc3ccccc3c(=O)n21 | -6.8% | -7.2% | -16.1% | 2.3 | -0.4% | -21.4%
13 | O=C(Nc1cccc(F)c1)Oc1ccc(OCc2ccccc2)cc1 | 3.8% | 6.6% | 9.9% | 8.7 | 17.9% | 16%
14 | CCOC(=O)NC(Nc1ccc(S(=O)(=O)Nc2ncccn2)cc1)(C(=O)OCC)C(F)(F)F (stereo unspecified) | -0.55% | -19.4% | 10.9% | 32.1 | 16.9% | 2.2%
15 | CC(C)CCOC(=O)c1ccccc1Cl | 17.7% | 18.5% | 11.1% | 12.4 | 0.15% | -14.6%
16 | N#C/C(=C\c1ccccc1Br)C(=O)c1ccccc1 | 15.2% | 6.15% | -3.35% | 11.4 | -12.8% | -14.3%
17 | CN(C)c1nc(=S)c2cn[nH]c2[nH]1 | 0.1% | 0% | -3.7% | -21.8 | 6% | -1.2%
18 | O=C1C(O)=C(c2ccccc2)C12CSC1(CS2)C(=O)C(O)=C1c1ccccc1 (stereo unspecified) | 4.45% | -1.55% | -12.9% | 5.4 | 6.05% | 17.3%
19 | S=C(NNC(=S)Nc1ccccc1Cl)NNc1ccccc1 | 80.8% (active) | 82.8% (active) | 93.4% (active) | 68.2 | 82.8% (active) | 88.9% (active)
20 | Cc1ccccc1C(c1ccccc1C)c1ccccc1C | -10.8% | 1% | -10.8% | -15.6 | 1.25% | -19.6%
21 | CCCCCC(CSCC)C(=O)/C=C/c1ccccc1 (stereo unspecified) | 8.3% | 1.4% | -7% | -1.55 | 18.6% | 5.6%

Row | Structure (SMILES) | growth inhibition [1] | growth inhibition [2] | growth inhibition [3] | growth inhibition [4] [%] | growth inhibition [5] | growth inhibition [6]
22 | Nc1nc(-c2ccc(S(=O)(=O)O)cc2)cc(=O)[nH]1 | -9.6% | -4.5% | -10.7% | 17.2 | -27.4% | 16.5%
23 | COc1nc(SC)nc2c1cnn2C1OC(C(O)CO)C(OC)C1O (stereo unspecified) | 4.85% | -1.7% | 3.35% | 9.95 | -4.6% | 16.3%
24 | Cc1ccc(S(=O)(=O)OC2C(C)OCOC3COCOC32)cc1 (stereo unspecified) | -6.3% | -6.45% | 5.4% | -13.7 | 2.65% | -9.85%
25 | Cc1cc(Br)c(NC(=O)c2csnn2)c(Br)c1 | -31% | -13.6% | -13.6% | -26.8 | 2.65% | -11.4%
26 | N#CCCC(=O)c1ccc[nH]1 | 6.6% | 10.8% | 2.2% | 5.8 | 1.3% | 8.4%
27 | C/C(CC1CCCCC1)=N\NC(N)=O | 0.25% | 1.35% | -5.8% | 13.2 | -10.9% | -27.1%
28 | Cc1nn(C(N)=S)c(C)c1N=Nc1ccc(Cl)cc1 | 9.6% | -0.25% | 10.8% | -62.8 | -8.35% | 19.9%
29 | NC(Cc1ccccc1)C(=O)Nc1cccnc1 (stereo unspecified) | -17.4% | 15.2% | 7.75% | -44.6 | 15.8% | -5.75%
30 | COc1ccc(NC(=O)CC(=O)N2N=C(N(c3ccccc3)c3ccccc3)CC2c2ccccc2)cc1 (stereo unspecified) | 4.75% | 2.05% | 12.2% | 26.3 | 17.6% | -29.8%
31 | CCOC(=O)c1cc(-c2ccc(OC)c(OC)c2)c[nH]1 | 14.6% | -2.3% | 40.2% | 12.6 | 23.1% | 28%
32 | CCOC1(OCC)C2(Cl)C(Cl)=C(Cl)C1(Cl)C1CCCC12 (stereo unspecified) | 23.7% | 3.75% | 11.5% | 17.1 | -12.7% | 20.6%
33 | CC(=O)CCC(CC=O)C(C)C (stereo unspecified) | 3.35% | 0% | 7.6% | -4.9 | -3.65% | 2.6%
34 | CC(C)N(C(=O)c1cccc([N+](=O)[O-])c1)C(C)C | 14.6% | 11.2% | 7.5% | -30.9 | -4.1% | 15.8%
35 | O=C(Nc1ccccc1C(=O)N/N=C/c1ccc(Cl)cc1)c1ccccc1Cl | 49.2% | 27.9% | 22.6% | 29.6 | 42.1% | 25.8%
36 | Cc1ccc(NC(=O)c2ccc(Cl)cc2)cc1Cl | 18.9% | 1.35% | 2.95% | -9.65 | 13.8% | -2.3%
37 | CN(C)/C=N\c1ncnc2c1ccn2C1OC(CO)C(O)C1O (stereo unspecified) | -2.15% | -5.4% | -10.3% | 10.2 | 3.15% | -4.7%
38 | CCOC(=O)CSC(=O)NCCCl | 21.1% | -0.5% | -2.8% | 8.45 | 17.6% | 9.1%
39 | CCCCCCOC(=O)CCCCCC1CCCCC1 | 3.15% | -6.5% | 2.3% | -77.4 | -6.05% | -6.55%
40 | COc1cc(OC)c2c3c(OC)cc(OC)c4c(=O)c(O)c(C[C@@H](C)O)c(c5c(C[C@@H](C)O)c(O)c(=O)c1c25)c43 | 66.8% | 46.4% | 37% | -4.45 | 34.4% | 54.9%
41 | N#[N+]c1ccc(Nc2ccccc2)cc1 | -8.2% | 9.55% | -20.1% | 12.3 | -10.8% | -4.25%
